# Measurements taken from PubChem BioAssay AID2314 (National Center for Advancing Translational Sciences (NCATS), 2010).
# In all, about 300,000 compounds went through this assay and about 37,000 (12%) were called active. Cut-off read from the data, not from the text of the source: active = max response mostly above about 13% (no sharp cut-off); inactive = mostly below about 14%. Many of the other results were omitted from the sample, so actives are more common in it than they were.
# Assay: Cycloheximide Counterscreen for Small Molecule Inhibitors of Shiga Toxin; note: read at 38.3 µM for the half of the compounds with a filed dose; 0% is about no effect
# Conditions: cell reporter, cycloheximide protein synthesis inhibition counterscreen; hits give high values
row,SMILES,max response
1,O=C(CSc1cccc[n+]1[O-])NCCCc1ccccc1,10.3% (inactive)
2,COc1ccccc1NC(=O)CCC(=O)N1CC(C)Oc2ccc(C)cc21 (centres undefined),-2.59% (inactive)
3,O=C(c1cnn2ccccc12)N1CCc2ccccc21,66.5% (active)
4,Cc1cc2c(cc1C)N(C(=O)CN1C(=O)c3ccccc3C1=O)C(C)(C)c1ssc(=S)c1-2,-0.934% (inactive)
5,CC(C)(C)c1cc2cccnc2n1Cc1cccc(F)c1,-4.56% (inactive)
6,COC(=O)c1ccc(CN2CCCC(C(=O)Nc3cccc(-n4cnnn4)c3)C2)cc1 (centres undefined),-1.47% (inactive)
7,COCCn1c(SCC(=O)Nc2nc(C)cs2)nnc1C(C)C,-4.2% (inactive)
8,Cc1ccc(-c2cccc([C@H]3[C@@H]4C=CC[C@@H](C)[C@@H]4C(=O)N3Cc3ccccc3)c2)cc1,2.34% (inactive)
9,COc1ccc(C=Nc2cccc3ncccc23)cc1,5.61% (inactive)
10,CCOC(=O)CNC(=O)/C=C/c1c(Cl)cccc1Cl,-3.14% (inactive)
11,Nc1ccc(C(=O)Nc2ccccc2N)cc1,5.95% (inactive)
12,O=c1[nH]c(NCCO)nnc1Cc1ccc(Cl)cc1,-3.78% (inactive)
13,COc1cc(OC)cc(-c2nnc(N(C)C(=O)c3ccncc3)s2)c1,-2.59% (inactive)
14,OCCC1CN(Cc2ccc(Oc3ncccn3)cc2)CCN1CCc1ccccc1 (centres undefined),14.5% (active)
15,O=C(NCc1ccco1)C(c1ccncc1)N(C(=O)Cn1nnc2ccccc21)c1ccccc1 (centres undefined),-1.7% (inactive)
16,O=C(CN1CCCCCC1)Nc1ccc(Br)cc1[N+](=O)[O-],-2.43% (inactive)
17,CCOC(=O)CSc1nnc(-c2ccc([N+](=O)[O-])cc2)o1,-0.444% (inactive)
18,CCCCNC(=O)c1cn(CC)c2cc(N3CCN(C(=O)c4ccco4)CC3)c(F)cc2c1=O,-2.67% (inactive)
19,O=C(Cc1ccc(S(=O)(=O)N2CCOCC2)s1)NCCC(c1ccccc1)c1ccccc1,-2.5% (inactive)
20,S=c1[nH]c2ccccc2c2ccccc12,1.83% (inactive)
21,O=S(=O)(Cc1nnnn1-c1ccc(Br)cc1)c1ccc(F)cc1,-2.53% (inactive)
22,O=C(Cc1ccccc1Cl)N1CCOCC1,-3.01% (inactive)
23,O=c1c(Cl)c(NC2CC2)cnn1-c1ccccc1,31.2% (active)
24,Cc1ccsc1C(=O)N/N=C/c1ccc([N+](=O)[O-])cc1,55% (active)

row,SMILES,max response
1,CCOc1c(CNCc2ccc(C(=O)O)cc2)cccc1OC,-3.44% (inactive)
2,Cc1ccc(NC(=S)Nc2ccc(F)cc2)cc1,8.11% (active)
3,CC(C)(C)C(=O)CSc1nc2ccccc2o1,34.5% (active)
4,CCN(CC)C(=O)CC1(c2ccccc2OC)CCOC(C(C)C)C1 (centres undefined),-2.61% (inactive)
5,O=S(=O)(c1ccc(Cl)cc1)c1nc(-c2ccco2)oc1N1CCCCC1,3.16% (inactive)
6,CC(C)c1cc(C(=O)N/N=C/c2ccoc2)c(O)c(C(C)C)c1,6.52% (inactive)
7,CCNCCC(=O)N1c2ccccc2Sc2ccc(NC(=O)OCC)cc21,-6.47% (inactive)
8,COc1ccc(/C=N/OCC(=O)N(Cc2ccccc2)c2ccccc2C(=O)O)cc1,-1.3% (inactive)
9,O=C(CSc1n[nH]c(-c2cccnc2)n1)Nc1ccc(Cl)cc1,1.65% (inactive)
10,COc1ccc(/C(O)=C2/C(=O)C(=O)N(CCCN(C)C)C2c2ccccc2)cc1OC (centres undefined),5.45% (inactive)
11,Brc1ccc(Nc2c3c(nc4ncnn24)CCC3)cc1,-7.39% (inactive)
12,Cc1ccc(C(=O)N/C(=C\c2cn(C)c3ccccc23)C(=O)N2CCN(C)CC2)cc1,1.99% (inactive)
13,COc1ccc2cc(C(=O)O)n(CC(=O)c3ccccc3)c2c1,-1.7% (inactive)
14,COc1cc(C(=O)N2C(=O)c3cccc(N)c3C2=O)cc(OC)c1OC,2.15% (inactive)
15,Fc1ccc(CSc2nnc(-c3cc4c(s3)-c3ccccc3CC4)o2)cc1,1.49% (inactive)
16,O=S(=O)(Oc1ccccc1C(=S)N1CCOCC1)c1ccc(Cl)cc1,-1.08% (inactive)
17,O=C(NCC(=O)N(Cc1cccs1)C(C(=O)NC1CCCCC1)c1ccco1)c1cccs1 (centres undefined),-2.31% (inactive)
18,Cc1ccc2cc(C)c(N3CCN(c4ccc(F)cc4)CC3)nc2c1,10.1% (inactive)
19,COc1ccc(C(=O)Nc2nc(-c3ccc(OC)cc3)c(-c3ccc([N+](=O)[O-])cc3)s2)cc1,9.79% (inactive)
20,Cc1cc(CO)nn1-c1ccc([N+](=O)[O-])cc1,-1.2% (inactive)
21,COc1cccc(NC(=O)CN(C)CC(=O)Nc2ccc3c(c2)CCC3)c1,4.53% (inactive)
22,Cc1cccc(C(=O)N2CCC(c3nc4ccccc4s3)CC2)c1,-3.16% (inactive)
23,Cc1cc(-c2n[nH]c(=S)n2/N=C/C(Br)=C/c2ccccc2)n[nH]1,95.8% (active)
24,Cc1ccc(OCc2n[nH]c(=S)n2-c2ccccc2)cc1,-8.01% (inactive)

row,SMILES,max response
1,Cc1ccc(NC(=S)N(Cc2ccco2)C(C)c2cccs2)cc1 (centres undefined),15.6% (active)
2,O=C(Nc1ccccc1N1CCN(C(=O)c2ccccc2)CC1)c1ccco1,-3.96% (inactive)
3,COc1cccc(C(=O)c2cc3ccc(O)cc3oc2=O)c1,7.25% (inactive)
4,Cc1cc(C)cc(NC(=O)NCc2ccccn2)c1,-2.88% (inactive)
5,CCCS(=O)(=O)N1CCC(CCOc2ccccc2)(C(=O)OCC)CC1,-1.66% (inactive)
6,Cc1cc2oc(=O)cc(CN3CCN(S(=O)(=O)c4cccs4)CC3)c2cc1C(C)C,-2.14% (inactive)
7,Cc1nonc1NC(=O)c1ccccc1Br,6.09% (inactive)
8,COc1cc(C2C(N3C(=O)c4ccccc4C3=O)C(=O)N2c2ccc(C)c(C)c2)cc(OC)c1OC (centres undefined),-1.4% (inactive)
9,COc1ccc([N+](=O)[O-])cc1NC(=O)c1ccc(N(Cc2ccccc2C)S(C)(=O)=O)cc1,-0.93% (inactive)
10,Cc1ccc(C(=O)NNC2=Nc3cc([N+](=O)[O-])ccc3OC2)cc1,20.2% (active)
11,COc1ccc(C2NC(=S)NC3=C2CCc2ccccc23)cc1OC (centres undefined),6.79% (inactive)
12,CN=C1S/C(=C\c2c(OC)cc(OC)cc2OC)C(=O)N1C,-4.61% (inactive)
13,O=C(Nc1ccccc1)/C(=C\c1ccco1)NC(=O)c1ccco1,25.7% (inactive)
14,Cn1nnc(NC(=O)CSc2ncn[nH]2)n1,-1.09% (inactive)
15,Cc1ccccc1-c1nc(CS(=O)(=O)CC(=O)N2CCc3ccccc3C2)c(C)o1,0.61% (inactive)
16,Cc1ccc(N2C(=O)SC(N(CC(=O)O)c3ccc(C)cc3)C2=O)cc1 (centres undefined),5.36% (inactive)
17,COc1ccc(C(=O)N2CCCN(C)CC2)c(OC)c1,-2.16% (inactive)
18,O=C(/C=C\NCC(=O)c1ccccc1)c1ccccc1,35.9% (active)
19,CC(=O)Nc1ccc(CC#N)cc1,-2.61% (inactive)
20,CC(=O)Nc1ccc(NC(=O)CCCNC(=O)c2ccc(Cl)cc2)cc1,-0.304% (inactive)
21,Cc1nn(-c2ccccc2)c2c1c(C)c(CCC(=O)NCC1CCCO1)c(=O)n2C (centres undefined),-2.56% (inactive)
22,COc1cccc(OC)c1C(=O)Nc1c(C(=O)N2CCN(c3ccccn3)CC2)oc2ccccc12,-0.82% (inactive)
23,CN1CCN(CC(=O)Nc2sc3c(c2C#N)CCC(C(C)(C)C)C3)CC1 (centres undefined),-3.82% (inactive)
24,c1cnc(Nc2nc(-c3ccc4ccccc4c3)cs2)nc1,42.5% (active)

row,SMILES,max response
1,Cc1cc(Cl)nc(NC(=O)Nc2cccc(Cl)c2)n1,19.5% (active)
2,COc1ccc(/C=N/NC(=O)C2CC2)c(OC)c1OC,3.25% (inactive)
3,Cc1nn(CCCC(=O)NCc2ccccc2Cl)c(=O)c2nccn12,-3.04% (inactive)
4,CC(=O)OCC(NC(=O)C(Cc1ccccc1)NC(=O)OC(C)(C)C)C1OC(n2ccc(=O)[nH]c2=O)C(OC(C)=O)C1OC(C)=O (centres undefined),10.7% (inactive)
5,Cc1ccc(S(=O)(=O)N2CCC(C(=O)NCC3CCCO3)CC2)cc1 (centres undefined),-2.91% (inactive)
6,Cc1c2cnn(CC(=O)NCc3ccccn3)c(=O)c2c(C)n1Cc1ccc(Cl)cc1,-3.5% (inactive)
7,C/C(N)=C(/C#N)C(=O)COC(=O)c1cc(-c2cccc(Br)c2)nc2ccccc12,0.776% (inactive)
8,COc1ccc(-n2nnnc2SCC(=O)Nc2ccccc2)cc1,-4.18% (inactive)
9,CCN1CCN(C(=O)Cn2nc(C)n3c(cc4c(OC)cccc43)c2=O)CC1,1.35% (inactive)
10,O=c1o[nH]c(-c2ccccc2)c1N=Nc1c(F)cccc1Cl,6.23% (inactive)
11,COc1cccc(NC(=O)CSc2nnc(Cc3ccc(OC)c(OC)c3)o2)c1,-3.54% (inactive)
12,Cc1no[n+]([O-])c1COc1ccccc1/C=C1\NC(=S)NC1=O,5.18% (inactive)
13,COc1ccc(NC(=O)CCCC(=O)c2ccccc2)cc1,12% (inactive)
14,O=C(CSCc1ccc(Cl)cc1)N1CCCCC1,44.9% (active)
15,COc1ccc2occ(C(=O)c3ccc(N=C(C)N(C)C)cc3)c2c1,28.3% (active)
16,O=C(/C=C/c1ccccc1[N+](=O)[O-])NCC1CCCO1 (centres undefined),10.2% (inactive)
17,CS(=O)(=O)N1CCc2cc(C(=O)Nc3ccccc3)ccc21,-1.85% (inactive)
18,Cc1cc(C(F)(F)F)n2ncc(-c3ccccc3)c2n1,6.21% (inactive)
19,COc1ccc(CN(C)C(=O)CC(c2ccccc2)c2ccccc2)cc1,-2.05% (inactive)
20,CC(NC(=O)Nc1ccc2c(c1)OCO2)c1ccncc1 (centres undefined),11.1% (inactive)
21,COc1ccc(C(C(=O)NC2CCCCC2)N(C(=O)Cc2c[nH]c3ccccc23)c2ccccc2)cc1OC (centres undefined),-2.16% (inactive)
22,COc1cccc(NC(=O)c2cc(S(=O)(=O)N3CCc4ccccc43)cn2C)c1,-2.59% (inactive)
